A number with no mark means an inactive call. Records with an inconclusive call do not appear. Calls of active or inactive are those of the source. Unless noted, calls follow the shape of the dose curve; as a rule, active = well fitted curve in the direction sought with a large enough effect in the repeat runs; inconclusive = weak or mixed curves; inactive = no such curve, though single readings can be large; an effect the other way counts as inactive or inconclusive.

A short description of assay [1]: qHTS assay to identify small molecule agonists of the hypoxia (HIF-1) signaling pathway - cell viability counter screen (AID 1224844; calls by dose curve; also: nearly all actives have a fitted effect of over 50% in size; also: potency is read from the fitted curve at half-maximal effect). An outline of the steps: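 Viability counter screen: HRE-bla ME-180 cells plated 5 hrs before compound addition, treated 17 hrs at 37C and 5% CO2, then CellTiter-Glo added after the FRET reporter read; luminescence after 30 min.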
(Quantitative high-throughput screening tests each substance at several concentrations.)

Assay [2] can be described thus: qHTS assay to identify small molecule agonists of H2AX (AID 1224845; active = well fitted activation curve with a large enough effect in the signal ratio in the repeat runs, not every such curve was filed as active; the % refers to the signal ratio; also: potency is read from the fitted curve at half-maximal effect). An outline of the steps:
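Wild-type CHO-K1 cells plated overnight, then exposed 3 hr at 37C to compounds at 15 concentrations (0.76% DMSO). Lysed, then HTRF anti-pH2AX(S139)-cryptate/anti-H2AX-d2 detection after 24 hr at room temperature; emissions 665 and 620 nm.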

Assay [3] in a line: qHTS assay to identify small molecule agonists of the hypoxia (HIF-1) signaling pathway (AID 1224846; active = well fitted activation curve with a large enough effect in the signal ratio in the repeat runs, not every such curve was filed as active; the % refers to the signal ratio). An outline of the steps: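 Agonist mode reporter screen. ME-180 cells stably expressing bla under HRE control received test compounds in DMSO for 17 hrs (37C, 5% CO2), and beta-lactamase activity was then detected with the CCF4-AM FRET substrate.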
The nature of assay [4]: qHTS assay to identify small molecule agonists of H2AX - cell viability counter screen (AID 1224847; calls by dose curve; also: nearly all actives have a fitted effect of over 30% in size; also: potency is read from the fitted curve at half-maximal effect; as to activity change, negative = cytotoxicity: top concentration of the series differs between compounds). An outline of the steps: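 Compounds tested at 15 concentrations were incubated 3 hr at 37C with wild-type CHO-K1 cells; cellular ATP-based luminescence (CellTiter-Glo) indicated viability.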
Assay [5] in a line: qHTS RealTime-Glo MT Cell Viability Assay in HepG2 cells - 24 hour (AID 1224867). Also: nearly all actives have a fitted effect of over 50% in size. Also: potency is read from the fitted curve at half-maximal effect. An outline of the steps:
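Cell number in HepG2 cultures estimated from NanoLuc luminescence generated by metabolic reduction of a prosubstrate by living cells. The homogeneous, nonlytic format allowed repeated reads at 0, 8, 16, 24, 32 and 40 h of compound exposure.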

The nature of assay [6]: qHTS RealTime-Glo MT Cell Viability Assay in HEK293 cells - 32 hour (AID 1224868). Also: nearly all actives have a fitted effect of over 50% in size. Also: potency is read from the fitted curve at half-maximal effect. As to activity change, negative = cytotoxic: top concentration of the series differs between compounds. An outline of the steps: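 Homogeneous bioluminescent viability format in HEK293 cells (600 cells/well). Following 5 h at 37 C/5% CO2, 23 nL compound was pintooled; the signal was measured repeatedly during 40 h incubation.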
A short description of assay [7]: A CellTox Green Cytotoxicity Assay to monitor cytotoxicity in HEK293 cells - 0 hour (AID 1224869). Also: nearly all actives have a fitted effect of over 50% in size. An outline of the steps:
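Dead-cell fluorescence measured kinetically: asymmetric cyanine dye, HEK293, 600 cells/well, 5 h settle, 23 nL cpd/DMSO, 37 C, reads 0–40 h every 8 h.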

A short description of assay [8]: qHTS RealTime-Glo MT Cell Viability Assay in HepG2 cells - 40 hour (AID 1224870). Also: nearly all actives have a fitted effect of over 50% in size. An outline of the steps: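 HepG2 cells mixed with RealTime-Glo MT reagents (NanoLuc plus cell-permeant prosubstrate) were seeded at 600 cells/well, incubated 5 h at 37 C/5% CO2, then pinned with compounds in DMSO; nonlytic luminescence tracked viability during 40 h treatment.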
Assay [9] in a line: qHTS assay to identify small molecule agonists of the estrogen related receptor (ERR) signaling pathway from Tox21 library (AID 1224849; calls by dose curve; also: nearly all actives have a fitted effect of over 15% in size). The conditions noted are these: ERR reporter cell line, ONE-Glo luciferase, 18 h; at 92.4 µM (top of the series) unless noted. An outline of the steps:
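Quantitative HTS in agonist format: NTP ERR cell line, compounds transferred in DMSO after 6 h plating, 18 h incubation at 37 C, ONE-Glo luminescence endpoint.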

The nature of assay [10]: qHTS assay to identify small molecule antagonists of the estrogen related receptor (ERR) signaling pathway from Tox21 library (AID 1224848). Also: nearly all actives have a fitted effect of over 50% in size. Also: potency is read from the fitted curve at half-maximal effect. An outline of the steps: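 Tox21 10K compounds in DMSO tested for ERR pathway antagonism in NTP's ERR cell line; 18 h, 37 C exposure; ONE-Glo luminescence.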
% is scaled to controls: 0 for no effect and ±100 for the full control effect.

`CC(NN)c1ccccc1` (stereo not given): the activity change, negative = cytotoxicity in [1] was 1.2% [at 15.8 µM]; in assay [5], 1.66% [at 15.8 µM]. Also, the activation (H2AX phosphorylation) in assay [2] is -2.63% [at 31.6 µM]. Moreover, in assay [3], the activation was -1.03% [at 15.8 µM]. In addition, in assay [4], the Potency entry is “inactive”. The activity change, negative = cytotoxic in assay [6] was 1.03% [at 15.8 µM]; in assay [8], -0.13% [at 15.8 µM]. For the same compound, in assay [7], the cytotoxicity is -1.54% [at 15.8 µM].

As for `Nc1c(Cl)cc(Cl)cc1Cl`, the Potency entry in [1], in [2], in assay [3], in assay [4], in [5] and in assay [6] was “inactive” in each case. Besides, the Potency entry in assay [7] and in assay [8] was “inactive” throughout.

On to `Oc1ccc2c(c1)-c1ccccc1C2`, for which the Potency entry in [1], in assay [2], in assay [3], in assay [4], in [7] and in assay [8] was “inactive” in each case. In addition, in [9], the activity change, positive = activation was -22%.

For the compound `CC[C@H]1O[C@]2(CC[C@@H]1C)C[C@@H]1C[C@@H](C/C=C(\C)C[C@@H](C)/C=C/C=C3\CO[C@@H]4[C@H](O)C(C)=C[C@@H](C(=O)O1)[C@]34O)O2`, the Potency was 21.7 µM (active) in [1]; 44.6 µM (active) in assay [2]; 50 µM (active) in assay [4]; 30.4 µM (active) in assay [10]; 43.3 µM (active) in assay [5]; 24.3 µM (active) in [6]. Moreover, the activity change, positive = activation in assay [9] was -67.4%. For the same compound, in [7], the Potency result is “inactive”.

Regarding `CCCCCCCCCCCCCCCS(=O)(=O)Oc1ccccc1`, the Potency entry in [1], in [2], in assay [3], in assay [4], in assay [5] and in assay [6] was “inactive” each time. Also, the Potency result in [7] and in assay [8] was “inactive” each time.

As for `Cc1cc(CCN2CCN(c3nsc4ccccc34)CC2)cc2c1NC(=O)CC2(C)C`, the Potency in assay [1] is 38.9 µM (active); in [4], 113 µM (active); in assay [10] it was 5.45 µM (active); in [5] it was 54.9 µM (active); in [6], 7.76 µM (active). Further, the Potency result in [2] and in assay [7] was “inactive” in each case. Moreover, in [9], the activity change, positive = activation is -74.7%.

Turning to `Cc1cc(N)c(S(=O)(=O)O)cc1Cl`, the Potency result in [1], in assay [2], in assay [3], in assay [4], in assay [10] and in [5] was “inactive” each time. Besides, the Potency entry in [6], in assay [7] and in assay [8] was “inactive” each time. Moreover, the activity change, positive = activation in assay [9] is 5.22%.

On to `CCC(C)(C)C1CCCCC1OC(C)=O` (stereo not given), for which the Potency entry in [1], in assay [2], in [3], in assay [4], in assay [10] and in assay [6] was “inactive” throughout. The Potency result in [7] was “inactive”. The activity change, positive = activation in assay [9] was -0.855%.

Consider `Cc1cccc(S(=O)(=O)O)c1C`, for which the Potency result in assay [1], in assay [2], in assay [3], in assay [5], in assay [6] and in assay [7] was “inactive” throughout. In addition, the Potency result in assay [8] was “inactive”.

Turning to `NC(=O)CC[C@@H]1NC(=O)[C@H](Cc2ccccc2)NC(=O)[C@H](Cc2ccc(O)cc2)NC(=O)CCSSC[C@@H](C(=O)N2CCC[C@H]2C(=O)N[C@@H](CCCN=C(N)N)C(=O)NCC(N)=O)NC(=O)[C@H](CC(N)=O)NC1=O`, the Potency entry in assay [1], in [2], in [3], in assay [4], in assay [5] and in assay [6] was “inactive” each time. The Potency entry in assay [7] and in [8] was “inactive” in each case.

For the compound `Cc1ccc(O)c(C(C)(C)C)c1`, the Potency result in [1], in assay [2], in [3], in assay [5], in assay [6] and in assay [7] was “inactive” in each case. The Potency result in assay [8] is “inactive”.

Regarding `O=c1[nH]sc2cc(Cl)ccc12`, the Potency in [1] is 0.535 µM (active); in [10] it was 0.106 µM (active); in [5], 26.8 µM (active). Also, the Potency result in assay [2], in [4], in [6] and in assay [7] was “inactive” in each case. Further, in assay [9], the activity change, positive = activation was -42.9% [at 42.5 µM].

With `NNC(=O)c1cccc(C(=O)NN)c1`, the Potency result in assay [1], in assay [2], in [3], in assay [6], in assay [7] and in assay [8] was “inactive” in each case.

With `O=C(O)c1ccc(Cl)c(Cl)c1`, the Potency result in [1], in [2], in assay [3], in assay [4], in assay [10] and in assay [5] was “inactive” throughout. For the same compound, the Potency entry in [6], in assay [7] and in assay [8] was “inactive” in each case.

In the case of `CCCCCCCC(=O)[O-].CCCCCCCC(=O)[O-].[Zn+2]`, the Potency entry in [1], in [2], in [3], in assay [4], in assay [5] and in assay [6] was “inactive” throughout. The Potency result in assay [7] and in assay [8] was “inactive” each time.

`CC(C)(C)C(=O)OCOC(=O)C1N2C(=O)CC2S(=O)(=O)C1(C)C` (stereo not given): the Potency result in assay [1], in assay [2], in assay [3], in assay [4], in [5] and in assay [6] was “inactive” each time. The Potency entry in assay [7] and in assay [8] was “inactive” throughout.

Take `Cc1c(C)c2c(c(C)c1O)CCC(C)(COc1ccc(CC3SC(=O)NC3=O)cc1)O2` (stereo not given): the Potency entry in [1], in assay [2], in assay [3], in assay [4], in assay [5] and in assay [7] was “inactive” each time. The Potency result in assay [8] was “inactive”. Also, the Potency in assay [6] is 38.9 µM (active).

Regarding `CCCCCCCCS(=O)C(C)Cc1ccc2c(c1)OCO2` (stereo not given), the Potency result in assay [1], in assay [2], in assay [3] and in assay [7] was “inactive” throughout.

Consider `COC(=O)c1cc(Cl)ccc1OC`, for which the Potency entry in [1], in [2], in assay [3], in assay [4], in [5] and in assay [6] was “inactive” throughout. In addition, the Potency entry in assay [7] and in assay [8] was “inactive” throughout.

For `Clc1ccc2nsnc2c1NC1=NCCN1`, the Potency entry in assay [1], in assay [2], in assay [3], in assay [10], in assay [5] and in [6] was “inactive” in each case. In addition, the Potency result in assay [7] and in [8] was “inactive” in each case. The activity change, positive = activation in [9] is -5.33% [at 42.5 µM].
